Compound activity (PubChem BioAssay)
The full list was thinned out, with hits kept by preference.
mHTT CaM bind – mutant huntingtin-calmodulin interaction inhibitors – biochemical, AlphaScreen, primary screen; AlphaScreen His-mHTT/GST-CaM binding, luminescence; 190,000 tested, 3.6% active; AID 1671202, 2021; P42858; inhibition, % at 15 µM;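 note: 0% = both proteins with DMSO and 100% = one protein alone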
Pf apPOL block – Pf-apPOL inhibitors, biochemical, fluorescence; Recombinant Pf-apPOL, molecular beacon fluorescence, 1.5 h; inhibition, % at 10 µM; 210,000 tested, 0.25% active; AID 1794808, 2022
* hit, by the source's call; i = inactive; x = no result shown; ! = not active in a repeat. Cut-off read from the data, not from the text of the source: active = inhibition above about 50%; inactive = the rest.

SMILES	mHTT CaM bind	Pf apPOL block
CCOc1ccc(-n2c(SC(CC)C(=O)NCCOC)nc3n[nH]c(C)c3c2=N)cc1 (stereo not given)	36	-4
Cc1cc(C)c2c3c([nH]c2c1)CCC(NC(=O)C1CCCC1)C3 (stereo not given)	36	2
CC(C)C1C(=O)N(Cc2cn(CCC3OCCCO3)nn2)CCS(=O)(=O)N1Cc1ccc(-c2cccc(CO)c2)cc1 (stereo not given)	46	-7
CC(C)(C)c1nc(CN2CCCCC2)cc(CN2CCCCC2)c1O	2	-8
COc1ccc(N2CCN(/C(=N/O)c3nonc3N)CC2)c([N+](=O)[O-])c1	i	-3
Cc1cccc(N2CCN(C(=O)c3ccc4nc(-c5ccco5)c(-c5ccco5)nc4c3)CC2)c1C	78*	0
Cc1[nH]c2ccccc2c1-c1csc(-c2ccncc2)n1	70*!	0
COc1ccc(C)cc1NCc1ccccc1[N+](=O)[O-]	77*	-2
COc1cccc(-c2nc(C3CCN(C(=O)c4cccc(C)c4)CC3)no2)c1	6	6
CCc1cc2c(=O)n(Cc3ccco3)c(SCC(=O)Nc3nccs3)nc2s1	1	-7
CCN(CC)C(=O)Oc1ccc2c(-c3cc4cccc(OC)c4oc3=O)cc(=O)oc2c1	-2	-4
COCC(=O)N1CCc2c(c(C(=O)NCc3ccccc3)nn2C)C1	19	2
CCC1(C)CC(CCNCc2ccc(OC)c(OC)c2)(c2ccccc2OC)CCO1 (stereo not given)	12	-11
O=C(O)CCC(=O)N1N=C(c2ccc([N+](=O)[O-])cc2)CC1c1ccc(Br)cc1 (stereo not given)	21	0
Cc1cc(F)ccc1NC(=O)Cc1nc(-c2ccccn2)n[nH]1	99*	-12
O=[N+]([O-])c1cc(C=Nc2cc(-c3ccccc3)ccc2O)c(O)c([N+](=O)[O-])c1	51*	-1
CN1C(=O)C(O)(CC(=O)c2ccccn2)c2cc(Br)ccc21 (stereo not given)	2	-6
Cc1cc(C2C(C#N)=C(N)N(c3ccc(F)cc3)C3=C2C(=O)CCC3)c(C)s1 (stereo not given)	12	-2
COCCNC(=O)Cc1ccccc1OC	0	3
COc1cc(C)c(S(=O)(=O)Nc2ccccn2)cc1C	-2	0
CC(=O)Nc1cccc(-c2csc(Nc3ccc(C(=O)O)cc3)n2)c1	9	-10
COc1ccc(/C=C2/SC(c3ccccc3)=NC2=O)cc1	44	-4
COc1ccc(C(=O)N2CCc3c(c(C(=O)NCc4ccc(Cl)cc4)nn3C)C2)cc1	80*	-1
CCC[C@H]1[C@@H](OC(=O)N2CCN(c3ccccc3)CC2)CC[C@@]23CCCN2C(=O)CCC[C@@H]13	99*	-5
CCCN1C(=O)/C(=C\c2nc3ccccc3c(=O)n2CC)c2ccccc21	12	-2
SMILES	mHTT CaM bind	Pf apPOL block
O=C(Nc1ccccc1F)C1CC(=O)N(c2ccc(Br)cc2)C1 (stereo not given)	2	0
Cc1cc2c(cc(C(=O)NCc3ccccn3)n2CC2CCC2)s1	57*	-2
COc1ccc(C(=O)NCCSc2c(C)[nH]c3ccccc23)cc1OC	12	-6
O=C(Cc1c([N+](=O)[O-])cc([N+](=O)[O-])cc1S(=O)Cc1ccccc1)Nc1ccccc1 (stereo not given)	84*	-3
O=C(Cc1ccccc1F)N1CCCC1c1cccc(F)c1 (stereo not given)	6	-2
CC1=NN(c2ccccc2)C(=O)/C1=C/c1ccc(Oc2ccc([N+](=O)[O-])cc2[N+](=O)[O-])cc1	52*	0
CCN(CCNC(=O)c1ccc2[nH]c3c(c2c1)CN(C(C)=O)CC3)c1ccccc1	68*	-4
CCOc1ccc2nc(C)cc(Nc3ccc(C)c(Cl)c3)c2c1	95*	-12
CN(C)c1ccc(NC(=O)CN2CCC(c3nc(-c4ccccc4Cl)no3)CC2)cc1	66*	-2
CCc1c(C)c(C#N)c2nc3ccccc3n2c1NCCC(C)C	-14	-2
COc1cccc(Nc2ncc3c(n2)CCN(Cc2ccc(N(C)C)cc2)C3)c1	73*	-4
COc1ccc(N2CC(C(=O)NCc3cccc(C(F)(F)F)c3)CC2=O)cc1 (stereo not given)	-2	-8
O=C1NN(c2ccc(Cl)c(Cl)c2)C(=O)/C1=C/c1ccc(-c2ccc3c(c2)C(=O)NC3=O)o1	5	-8
CC(=O)Nc1ccc(Oc2ncnc3sc(C)c(C)c23)cc1	2	-3
COc1cc2c(cc1OC)C(COc1cccc(C(F)(F)F)c1)N(C(=O)c1ccco1)CC2 (stereo not given)	100*	-4
Cc1c(-c2ccc(C3NC(C(=O)O)CS3)o2)cccc1[N+](=O)[O-] (stereo not given)	52*	-3
CC1=C(C(=O)N(C)C)C(c2cccc(Cl)c2)n2c(nc3ccccc32)N1 (stereo not given)	1	-4
Cc1cc(C(=O)N2CC(c3nc4ccccc4[nH]3)C2)no1	-10	-2
COc1ccc(C2CC(=O)c3c(O)cc(O)cc3O2)cc1O (stereo not given)	x	0
CCCCCCN1C[C@@H](n2cc(C3CC3)nn2)[C@H](O)C[C@@H]1c1ccc(C)cc1	29	5
CCC1=NN(C(=O)c2ccccc2)C(O)(c2ccc(Br)cc2)C1 (stereo not given)	33	-2
COc1cc(-c2cc3ccccn3c2)cc(OC)c1OC	61*	0
N#CC1=C(N)OC2=C(C(=O)CC(c3ccccc3)C2)C1c1ccsc1 (stereo not given)	6	1
COc1ccc(C)cc1NS(=O)(=O)c1cccc2cccnc12	-3	-1
C=CCSc1nnc2c(n1)OC(c1cc3c(cc1[N+](=O)[O-])OCO3)Nc1ccccc1-2 (stereo not given)	93*	0
SMILES	mHTT CaM bind	Pf apPOL block
COc1ccc(-n2nc3c(c2NC(=O)c2ccc(C)cc2)CSC3)cc1	34	-5
Cc1c(C(=O)Nc2cccc([N+](=O)[O-])c2)sc2nc(-c3ccccc3)cn12	1	-1
O=C(c1cccc(F)c1)N1CCCC(c2ccnc(Nc3ccccc3)n2)C1 (stereo not given)	18	0
COC(=O)C1=C(N)Oc2c(oc(CO)cc2=O)C1c1ccc(Cl)cc1 (stereo not given)	2	-2
O=C(COc1ccc(F)cc1)N1CCN(C(=O)COc2ccc(F)cc2)CC1	-2	7
Cc1cccc(NC2=C(NCCO)C(=O)c3ccccc3C2=O)c1	74*	-5
CCc1nc2c(c(=O)n1CC(=O)NCc1cccc(C)c1)CN(Cc1ccccc1)CC2	-3	-5
O=C(Sc1ccc(C(F)(F)F)cn1)C(=Cc1cccs1)c1ccsc1	x	-10
Cn1c(=O)c2ncc(N3CCCCC3)nc2n(C)c1=O	-3	-2
O=C(O)c1cccc(NC2=CC(=NS(=O)(=O)c3ccc(F)cc3)c3ccccc3C2=O)c1	45	17
Cc1ccc(C(=O)N2CCC(CCNS(=O)(=O)c3cccc4cccnc34)CC2)cc1	62*	-1
COc1ccc(C2=NN(CN3C(=O)C(=O)c4ccccc43)C(c3cccc([N+](=O)[O-])c3)C2)cc1 (stereo not given)	96*	-3
O=C(Nc1ccc(Cl)c(Cl)c1)N1CCCN(Cc2ccccc2)C1	95*	16
COc1ccc(C2/C=C\CN(C(=O)c3ccc(C)cc3)CC(=O)N2Cc2ccc(F)cc2)cc1 (stereo not given)	75*	-3
O=[N+]([O-])c1ccc(Cc2ncccc2O)cc1	-5	-3
O=C(O)CCCCCN1C(=O)C(=Cc2ccc3c(c2)OCO3)SC1=S	52*	14
COc1ccc(Cc2nnc3sc(-c4ccccc4)nn23)cc1	-5	-17
CCOc1ccccc1NC(=O)N1CC(CC)Oc2ccccc21 (stereo not given)	-49	-4
CC1=C(C(=O)Nc2ccc(C)cn2)C(c2ccccc2)C2=C(CCCC2=O)N1 (stereo not given)	2	51*
